Source: PubChem BioAssay
Shown is part of a subset that was picked to be rich in hits.
RmlC RmlD mix: mixture blocks RmlC and RmlD coupled enzyme activity | RmlC/RmlD coupled enzyme inhibition, 384-well mixture HTS | inhibition, % at 5.5 µM | actives 0.39% (n = 110,000) | AID 1532; in the data active means inhibition above about 30%, passing the limit was not always enough; inconclusive means no clear call, values can overlap the other calls
HIV RNase H inh-1: blocks HIV-1 RNase H cleavage of RNA/DNA duplex. inhibition, % at 10 µM. P04585. actives 1.9% (n = 65,000). AID 565. RT-RNase H RNA/DNA duplex cleavage, fluorescence; in the data active means inhibition above about 50%
HIV RNase H inh-2: confirmation of HIV-1 reverse transcriptase RNase H inhibitors; shares compounds with HIV RNase H inh-1; Recombinant RT RNase H, fluorescent RNA/DNA duplex cleavage; inhibition, % at 10 µM; actives 39% (n = 1,000); AID 651; in the data active means inhibition above about 48%; inconclusive means no clear call, values can overlap the other calls
Active calls of the source: *; ? = inconclusive; · = not tested or not shown.

SMILES	RmlC RmlD mix	HIV RNase H inh-1	HIV RNase H inh-2
CC(C)CC(COCc1cccc(Cl)c1)N1CCN(C(=O)c2ccc(C(F)(F)F)cc2)CCC1=O (configuration not stated)	-14	·	·
Cc1ccc(C)c(Cn2c(=O)n(CCCC(=O)NCc3ccco3)c(=O)c3sccc32)c1	6	·	·
NC(=O)CC[C@@H]1NC(=O)[C@@H]2CCCN2C(=O)c2cc([N+](=O)[O-])cc(I)c2NCCCC[C@@H](C(=O)NC(CC(=O)O)C(N)=O)NC1=O (some centres not stated)	-7	·	·
N#Cc1c(N)[nH]c(=S)c(C#N)c1-c1ccccc1	4	82*	-5
COc1cccc(-n2nnnc2SCC(=O)c2ccc(NC(C)=O)cc2)c1	23	13	·
CCO[C@H]1OC(C(N)=O)=C[C@@H](C)[C@@H]1CCCO	3	·	·
Cc1ccc(S(=O)(=O)NC(=O)CSc2nc3ccccc3s2)cc1	-9	·	·
Cc1ccc(C(=O)Nc2cc3c(oc2=O)CCCC3=O)cc1	7	·	·
O=C(N1CCOCC1)N1CCN(S(=O)(=O)c2ccccc2)C1	6	-10	·
Cc1cc(C(F)(F)F)nc(SCC(=O)NC2=NC(=O)C(C)S2)n1 (configuration not stated)	·	60*	?
CC1(C)Cc2c(C#N)c(N)sc(=S)c2CO1	9	82*	40
Cc1sc2c(c1C)CN(Cc1ccco1)CN2C(=O)c1ccccc1	·	-6	·
C=C1CSc2nc3ccccc3c(=O)n21	5	·	·
CCOc1ccccc1N1CCN(S(=O)(=O)CC)CC1	-13	53*	0
N#Cc1c(-c2ccco2)c2c([nH]c1=S)CCCC2	-5	82*	36
Cn1ccnc1P(=S)(c1nccn1C)N1CCOCC1	7	87*	62*
Cc1cccc2cc(CN(CC3CCCO3)C(c3nnnn3Cc3ccco3)C(C)C)c(=O)[nH]c12 (configuration not stated)	·	1	·
O=CN1CC(=O)N(c2ccccc2)c2c([nH]c3ccccc23)C1	-1	-13	·
COc1ccc(CCNC(=O)CSc2nc3ccccc3o2)cc1	-3	·	·
O=c1oc(-c2ccco2)nc2ccccc12	-11	-1	·
c1coc(-c2nc3ccccc3nc2-c2ccco2)c1	-10	67*	44
COC(=O)c1cc(Nc2ncnc3c2cnn3-c2ccccc2)cc(C(=O)OC)c1	·	17	·
O=c1c2c([nH]c3ccc(Br)cc13)CCCC2	-29	-2	·
O=C1c2ccccc2CC1Sc1nnc(-c2ccncc2)o1 (configuration not stated)	4	46	·
Cn1c(C(=O)N2CCN(c3ccc(Cl)cc3)CC2)cc2c(=O)n(C)c3ccccc3c21	·	0	·
SMILES	RmlC RmlD mix	HIV RNase H inh-1	HIV RNase H inh-2
CCOc1ccc(N2Cc3ccccc3C2)cc1	-8	73*	61*
CCOC(=O)N(c1ccccc1)P1(=S)OCC(C)O1 (configuration not stated)	-6	-1	·
CN1CCN(C2=C(Cl)C(=O)N(Cc3ccccc3)C2=O)CC1	12	-28	·
Cn1c(=O)[nH]c(=O)c2c1nc(N1CCN(c3cccc(Cl)c3)CC1)n2CCCc1ccccc1	3	56*	1
NC(=O)c1cc(-c2ccccc2)sc1NC(=O)Cc1ccc(S(=O)(=O)N2CCOCC2)s1	-4	58*	67*
O=C1NC(c2cccnc2)Nc2sc3c(c21)CCCC3 (configuration not stated)	-4	·	·
C/C(=C/Cc1c(O)cc2oc(C)cc(=O)c2c1O)COC1OC(CO)C(O)C(O)C1O (configuration not stated)	12	·	·
Cn1cnnc1SCC(=O)Nc1sc2c(c1C(N)=O)CCC2	2	75*	11
O=C(Nc1nnc(-c2ccc3c(c2)CCCC3)o1)c1ccccc1	-12	·	·
CCCOC(=O)c1c(N)sc2c1CCC2	-7	-22	·
CC(C)OC(=O)CSc1nnc(-c2ccncc2)n1N	-5	5	·
Cc1nc2sc(C(=O)O)c(N)c2c2c1COC(C)(C)C2	5	9	·
Cn1ccnc1P(=S)(c1nccn1C)c1nccn1C	4	-6	·
CCCCc1ccc(CC(=O)O)cc1	-200	55*	6
CC1(C)NC(=O)N(CC(O)Cn2nnc3ccccc32)C1=O (configuration not stated)	-9	-8	·
O=C(O)C1Sc2[nH]c(=O)sc2C2c3cc(Cl)ccc3OC(=O)C12 (configuration not stated)	2	72*	20
COc1cccc(OC)c1-c1nn2c(-c3cc(-c4ccccc4)n[nH]3)nnc2s1	-5	89*	66*
CCc1cccc2c(C#N)cn(CC(=O)NCCOC)c12	-17	-11	·
